Test results as given in PubChem BioAssay.
Activity calls are given as the source filed them.

Tests used:
[1] = adipocyte viability effects, profiling panel, cell-based, 3T3-L1 adipocytes, calcein-AM fluorescence, 48 h, basal (AID 1163); details: 3T3-L1 adipocytes viability, higher = more signal
[2] = HepG2 cell viability effects, profiling panel, calcein-AM fluorescence, 48 h, basal (AID 1164); details: higher = more signal
[3] = MM1S cell viability effects, profiling panel, calcein-AM fluorescence, 48 h, basal (AID 1165); details: higher = more signal;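 also: viability of MM1S multiple myeloma cells under basal unstimulated conditions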
[4] = basal RPMI8226 viability, no added stimulus, profiling panel, cell-based, calcein-AM fluorescence, 48 h, PK04 Diversity Set (AID 1166); details: RPMI8226 myeloma viability, higher = more signal;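 also: cells grown under basal conditions without added stimulus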
[5] = basal HepG2 mitochondrial membrane potential changes, profiling panel, cell-based, JC-1 fluorescence, 24 h, 100 nL compound (AID 1167); details: higher = more signal
[6] = basal 3T3-L1 adipocyte mitochondrial potential changes, profiling panel, cell-based, JC-1 fluorescence, 3T3-L1 adipocytes, 24 h, 100 nL compound (AID 1168); details: JC-1 mitochondrial fluorescence, higher = more signal, called active from +8 up or from −8 down
[7] = basal RPMI8226 mitochondrial membrane potential changes, profiling panel, cell-based, JC-1 fluorescence, 24 h, 100 nL compound (AID 1169); details: RPMI8226 myeloma, JC-1 mitochondrial potential fluorescence, higher = more signal
[8] = basal MM1S mitochondrial membrane potential changes, profiling panel, cell-based, JC-1 fluorescence, 24 h, 100 nL compound (AID 1170); details: higher = more signal
[9] = A549 lung cancer cell viability effects, profiling panel, resazurin fluorescence, 24 h, PK04 Diversity Set (AID 1171); details: higher = more signal, called active from +8 up or from −8 down
[10] = HepG2 liver cancer cell viability effects, profiling panel, resazurin fluorescence, 24 h, PK04 Diversity Set (AID 1172); details: higher = more signal
[11] = basal S. cerevisiae growth modulation, no modifier, primary screen, OD600, strain BY4716, 24 h, basal condition (AID 1173); details: OD600, 24 h, higher = more signal, called active from +8 up or from −8 down
[12] = MM1S myeloma cell viability, profiling panel, resazurin fluorescence, basal, 24 h, PK04 Diversity Set (AID 1174); details: higher = more signal, called active from +8 up or from −8 down;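 also: MM1S multiple myeloma cell line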
[13] = target: Dihydroorotate dehydrogenase (quinone), mitochondrial (Plasmodium falciparum (isolate 3D7)) (UniProt Q08210); assay: PfDHODH enzyme inhibitors, primary screen, biochemical, C-terminal His tag, absorbance 600 nm (AID 1175); details: DCIP absorbance 600 nm, higher = more signal, called active from +8 up or from −8 down;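 also: recombinant parasite enzyme with a five histidine tag at its C terminus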
[14] = S. cerevisiae RM11-1a growth modifiers, primary screen, strain RM11-1a, OD600, basal, 24 h (AID 1177); details: OD600, 24 h, higher = more signal, called active from +8 up or from −8 down;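 also: cultures grown under basal conditions with no added stressor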
[15] = E. coli acrAB mutant growth effects, primary screen, E. coli filamentation inducers, strain DRC39, OD650, 24 h (AID 1178); details: higher = more signal, called active from +8 up or from −8 down;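 also: growth measured as culture turbidity by optical density at 650 nm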
[16] = E. coli acrAB mutant growth effects, primary screen, E. coli filamentation inducers, strain DRC39, OD650, 48 h (AID 1179);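 also: screen aims at cell division blockers that make cells filament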; details: E. coli DRC39 delta-acrAB growth, higher = more signal, called active from +8 up or from −8 down
[17] = RPMI8226 myeloma cell viability, profiling panel, resazurin fluorescence, basal, 24 h, PK04 Diversity Set (AID 1180); details: higher = more signal;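 also: RPMI8826 multiple myeloma cell line at 5000 cells per well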
[18] = target: E3 ubiquitin-protein ligase XIAP (Homo sapiens) (UniProt P98170); assay: XIAP binders, primary screen, biophysical, small-molecule microarray, fluorescence 635 nm (AID 1181); details: small-molecule microarray binding, higher = more signal;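 also: score merges 667 nm emission and signal to noise over triplicate slides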
[19] = system: XIP peptide (Xip251-270) binding; assay: small-molecule binders of XIP peptide, primary screen, biochemical, small-molecule microarray, fluorescence 635/667 nm, 0.1 µg/mL protein (AID 1182); details: fluorescent protein binding, 635 nm, higher = more signal, called active from +8 up or from −8 down
XIP peptide (Xip251-270) = assay: small-molecule binders of XIP peptide, primary screen, biochemical, small-molecule microarray, fluorescence 635/667 nm, 0.5 µg/mL protein (AID 1183); details: small-molecule microarray binding, fluorescence 635 nm; higher = more signal

Sequence of Dihydroorotate dehydrogenase (quinone), mitochondrial (Plasmodium falciparum (isolate 3D7)) (Q08210 whole entry, looked up): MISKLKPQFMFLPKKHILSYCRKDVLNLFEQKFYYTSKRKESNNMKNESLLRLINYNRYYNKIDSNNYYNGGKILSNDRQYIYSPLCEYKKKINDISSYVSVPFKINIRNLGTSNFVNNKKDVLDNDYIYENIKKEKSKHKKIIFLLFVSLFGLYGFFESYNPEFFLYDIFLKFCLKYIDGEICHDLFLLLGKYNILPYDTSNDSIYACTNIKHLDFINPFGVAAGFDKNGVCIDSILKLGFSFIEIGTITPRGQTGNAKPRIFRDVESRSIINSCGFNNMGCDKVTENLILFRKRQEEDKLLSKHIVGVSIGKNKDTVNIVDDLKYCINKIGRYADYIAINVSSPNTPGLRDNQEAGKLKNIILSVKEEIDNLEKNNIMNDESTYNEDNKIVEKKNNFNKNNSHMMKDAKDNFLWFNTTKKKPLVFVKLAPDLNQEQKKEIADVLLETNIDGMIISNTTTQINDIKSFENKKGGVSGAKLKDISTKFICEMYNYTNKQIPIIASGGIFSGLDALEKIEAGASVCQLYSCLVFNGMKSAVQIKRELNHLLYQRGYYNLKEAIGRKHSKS
Sequence of E3 ubiquitin-protein ligase XIAP (Homo sapiens) (P98170 whole entry, looked up): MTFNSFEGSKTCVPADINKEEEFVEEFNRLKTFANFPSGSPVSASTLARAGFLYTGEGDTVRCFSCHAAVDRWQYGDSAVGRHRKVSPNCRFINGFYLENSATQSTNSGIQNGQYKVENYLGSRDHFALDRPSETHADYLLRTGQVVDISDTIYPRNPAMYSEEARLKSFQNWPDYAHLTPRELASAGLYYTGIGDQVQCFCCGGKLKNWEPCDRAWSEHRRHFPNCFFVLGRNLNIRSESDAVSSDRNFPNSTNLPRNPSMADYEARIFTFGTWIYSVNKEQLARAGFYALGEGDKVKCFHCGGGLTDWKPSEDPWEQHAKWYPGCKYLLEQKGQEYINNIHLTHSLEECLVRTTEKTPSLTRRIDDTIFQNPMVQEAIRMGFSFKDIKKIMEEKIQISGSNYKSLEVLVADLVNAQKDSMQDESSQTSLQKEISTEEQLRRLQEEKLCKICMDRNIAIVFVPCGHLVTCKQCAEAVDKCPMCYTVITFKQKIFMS

| SMILES | z-score [1] | z-score [2] | z-score [3] | z-score [4] | z-score [5] | z-score [6] | z-score [7] | z-score [8] | z-score [9] | z-score [10] | z-score [11] | z-score [12] | composite z-score [13] | z-score [14] | z-score [15] | z-score [16] | z-score [17] | composite z-score [18] | composite z-score [19] | composite z-score (XIP peptide (Xip251-270)) |
| --- | --- | --- | --- | --- | --- | --- | --- | --- | --- | --- | --- | --- | --- | --- | --- | --- | --- | --- | --- | --- |
| C=CCC(OC(C)=O)[C@@H]1[C@@H](N(Cc2cccc3ccccc23)C(=O)c2cccc3ccccc23)c2cc(OCCCO)ccc2N1C(=O)Cc1ccc(OC)cc1 (stereo not given in full) | 2.56 | 0.486 | 1.7 | -1.28 | 3.07 | 0.451 (inactive) | 0.402 | 0.779 | -0.245 (inactive) | 0.147 | -3 (inactive) | 1.09 (inactive) | 0.848 (inactive) | -1.48 (inactive) | 1.35 (inactive) | 0.717 (inactive) | 0.301 | 0.108 | 0.936 (inactive) | -0.314 |
| CCCCC(=C=CC[C@@H](O)c1ccc(OCCO)cc1)C[C@@H](O)c1cc(Cl)cc(Cl)c1O | 1.37 | 0.652 | -3.38 | -3.4 | -0.376 | 1.43 (inactive) | -0.0474 | 0.781 | 2.58 (inactive) | 2.12 | -5.94 (inactive) | 0.199 (inactive) | -2.43 (inactive) | -3.1 (inactive) | 3.34 (inactive) | 2.27 (inactive) | 0.285 | 0.0394 | 0.925 (inactive) | 0.365 |
| COC(=O)c1c2oc(c1C(=O)OC)C(=O)N[C@@H](C(C)C)Cn1nncc1C1(CCCCC1)NC(=O)N[C@H](CO)CC2 | -0.5 | 0.619 | 0.276 | -0.161 | 1.58 | 0.994 (inactive) | 0.144 | 1.08 | 2.11 (inactive) | 2.17 | -3.46 (inactive) | 1.4 (inactive) | 0.62 (inactive) | -0.989 (inactive) | 2.61 (inactive) | 2.18 (inactive) | 0.928 | 0.0623 | -0.503 (inactive) | -0.985 |
| O=C1O[C@H](c2ccccc2)[C@H](c2ccccc2)N2[C@H]1[C@@H](C(=O)Nc1nc3ccccc3s1)[C@]1(C(=O)Nc3ccc(C#CCCO)cc31)[C@H]2c1ccccc1OCCO | 1.87 | 0.383 | -1 | -0.198 | -2.75 | 1.18 (inactive) | -0.8 | -1.16 | 0.411 (inactive) | 0.253 | 0.243 (inactive) | 0.228 (inactive) | -0.244 (inactive) | 1.07 (inactive) | 0.381 (inactive) | 0.391 (inactive) | -0.914 | 0.15 | 1.52 (inactive) | 0.732 |
| C=CCNC(=O)[C@@H]1[C@H]2C(=O)O[C@H](c3ccccc3)[C@H](c3ccccc3)N2[C@H](c2ccc(O)cc2)[C@@]12C(=O)N(C(=O)OCCOC)c1ccc(C#Cc3ccc(OC)cc3)cc12 | 1.24 | 0.216 | -1.58 | -2.52 | -0.914 | 3.45 (inactive) | -0.351 | 0.0591 | 0.834 (inactive) | -0.35 | -0.468 (inactive) | 0.699 (inactive) | 0.21 (inactive) | 0.964 (inactive) | 0.236 (inactive) | 0.83 (inactive) | 0.804 | 0.14 | 0.688 (inactive) | 0.656 |
| COc1ccc([Si](C)(C)[C@@H]2[C@@H](CCn3cc(CCO)nn3)O[C@]3(C(=O)N(Cc4ccc(N5C(=O)c6cccc7cccc5c67)cc4)c4ccccc43)[C@H]2C)cc1 | 1.91 | -4.48 | -2.68 | -4.34 | 1.75 | 2.83 (inactive) | -1.04 | -1.78 | -2.38 (inactive) | -1.3 | -0.456 (inactive) | -5.44 (inactive) | 0.0498 (inactive) | 0.643 (inactive) | 2.2 (inactive) | 1.02 (inactive) | -4.14 | 0.0159 | 0.437 (inactive) | 0.739 |
| NC(=O)N1C(=O)C2C(C1=O)C1C=C(c3ccc(CO)cc3)C2C(C2CC2)N1Cc1cc2c(cc1Br)OCO2 (stereo not given) | 1.32 | -0.282 | -0.767 | -1.11 | 1.26 | 1.44 (inactive) | -0.3 | 0.463 | 0.761 (inactive) | 0.627 | -3.17 (inactive) | 0.814 (inactive) | -0.692 (inactive) | -1.02 (inactive) | 1.36 (inactive) | 0.422 (inactive) | 0.298 | -0.143 | 1.06 (inactive) | -0.673 |
| C=C(C1=CCN(S(=O)(=O)c2ccc(C)cc2)C1)[C@@H](OC(C)=O)[C@@H]1CCCN1S(=O)(=O)c1ccccc1[N+](=O)[O-] | 1.9 | -3.37 | -3.21 | -4.14 | 1.04 | 0.496 (inactive) | -1.21 | -2.86 | 0.0974 (inactive) | 0.174 | -0.372 (inactive) | -7.03 (inactive) | 1 (inactive) | 1.39 (inactive) | 2.93 (inactive) | 1.38 (inactive) | -4.54 | -0.301 | 0.698 (inactive) | -0.737 |
| C=CCC(OC(C)=O)[C@@H]1[C@@H](N(Cc2cc3ccccc3o2)C(=O)c2ccc(-c3ccccc3)cc2)c2cc(OCCCO)ccc2N1C(=O)c1ccc(-c2ccccc2)cc1 (stereo not given in full) | 0.893 | 0.249 | 0.402 | -0.777 | 3.06 | 0.604 (inactive) | -0.557 | 0.511 | 1.15 (inactive) | 0.634 | 0.18 (inactive) | 1.28 (inactive) | 0.192 (inactive) | 0.975 (inactive) | 1.47 (inactive) | 1.07 (inactive) | 0.996 | -0.102 | -0.547 (inactive) | -0.599 |
| CC(C)C(CO)N1C(=O)[C@@H]2[C@H]3C(=O)OCC=C[C@H]3OC23C=CCN(Cc2ccccc2)C(=O)[C@@H]13 (stereo not given in full) | 0.651 | -0.384 | 0.33 | 0.0894 | 0.341 | 0.232 (inactive) | 0.159 | 1.96 | -0.077 (inactive) | 0.25 | -1.57 (inactive) | 0.699 (inactive) | -0.429 (inactive) | -0.752 (inactive) | 1.53 (inactive) | 1.03 (inactive) | 0.359 | 0.411 | -0.433 (inactive) | -1.18 |
| CN(C)CCCC[C@@H]1NC(=O)[C@@H]2C[C@H](C(=O)NCCCCCNC(=O)CS)[C@H](c3cccc(OCCO)c3)N2C1=O | 1.56 | -1.33 | -0.669 | -0.348 | 0.902 | 0.533 (inactive) | 0.526 | 0.249 | -0.42 (inactive) | -0.0484 | -1.86 (inactive) | 0.78 (inactive) | -1.83 (inactive) | -2.53 (inactive) | 0.431 (inactive) | -0.248 (inactive) | 0.608 | -0.135 | 0.62 (inactive) | -0.351 |
| O=C1O[C@H](c2ccccc2)[C@H](c2ccccc2)N2[C@H]1[C@@H](C(=O)NC[C@H](O)c1ccccc1)[C@]1(C(=O)Nc3ccc(C#CC4(O)CCCCCC4)cc31)[C@H]2c1ccc(O)cc1 | 1.43 | -0.641 | -0.804 | -1.62 | -1.71 | -0.947 (inactive) | -0.672 | -0.566 | 0.814 (inactive) | 0.82 | -1.55 (inactive) | 0.557 (inactive) | -0.154 (inactive) | -0.49 (inactive) | 0.487 (inactive) | 0.972 (inactive) | 0.327 | -0.141 | 1.05 (inactive) | 0.444 |
| C=C(C(=O)CC[C@@H](OC(C)=O)c1ccccc1OCCO)C(C)C | -0.161 | -0.9 | -0.951 | 0.0365 | -0.75 | 0.544 (inactive) | -0.0109 | 0.0542 | 0.788 (inactive) | 0.166 | -13 (active) | 0.932 (inactive) | -3.59 (inactive) | 0.0933 (inactive) | 1.33 (inactive) | 0.928 (inactive) | 1.57 | -0.0163 | 0.888 (inactive) | 0.565 |
| CCCCCCC#C[Si](O[C@H](c1ccccc1)c1cn(Cc2ccccc2)nn1)(C(C)C)C(C)C | 0.28 | -0.316 | 0.163 | 0.0412 | 6.57 | 2.09 (inactive) | 0.548 | -0.198 | 4.71 (inactive) | 2.52 | -0.382 (inactive) | 2.12 (inactive) | 0.337 (inactive) | -0.486 (inactive) | 2.12 (inactive) | 1.36 (inactive) | 2.68 | -0.0368 | 0.663 (inactive) | -0.15 |
| C#CCN1C(C(=O)OCC)OC[C@H]1c1ccccc1 (stereo not given in full) | 0.714 | -0.0851 | 0.712 | -0.181 | 1.06 | 0.842 (inactive) | 0.297 | -0.316 | -0.282 (inactive) | 0.513 | -6.25 (inactive) | 1.49 (inactive) | 0.253 (inactive) | -2.24 (inactive) | 2.47 (inactive) | 0.724 (inactive) | 0.0912 | -0.227 | -0.0319 (inactive) | -0.258 |
